Results reported in PubChem BioAssay (Tox21).
A structure can be active in one record and inactive in another. Active and inactive are the calls of the source. Unless noted, the call rests on the fitted dose curve; in most records, active means well fitted curve in the direction sought with a large enough effect in the repeat runs; inconclusive means weak or mixed curves; inactive means no such curve, though single readings can be large; an effect the other way counts as inactive or inconclusive.

Tests used:
[1] = qHTS assay for small molecule agonists of the p53 signaling pathway (AID 651631; calls by dose curve; further: nearly all actives have a fitted effect of over 15% in size; further: potency means the concentration at half of the fitted maximal effect)
Outline: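 Testing took place in human colorectal HCT-116 cells with stable p53RE-driven beta-lactamase. After 16 h of compound exposure at 37 °C, a FRET substrate was added and fluorescence recorded 2 h later.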

[2] = qHTS assay for small molecule agonists of the p53 signaling pathway - cell viability (AID 651633; calls by dose curve; further: nearly all actives have a fitted effect of over 30% in size; further: potency means the concentration at half of the fitted maximal effect)
Outline: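 p53RE-bla cells, seeded at 4,000 per well and rested 5 h at 37 C/5% CO2, received compounds in DMSO for 16 h at 37 C. CellTiter-Glo was then added, and luminescence was read after 30 min at room temperature to gauge cytotoxicity.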

[3] = qHTS assay for small molecules that induce genotoxicity in human embryonic kidney cells expressing luciferase-tagged ATAD5 - cell viability (AID 651634; calls by dose curve; further: nearly all actives have a fitted effect of over 25% in size)
Outline: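 Cytotoxicity counterscreen in HEK293T cells bearing an ATAD5-luciferase reporter: live-cell protease activity measured by CellTiter-Fluor fluorescence after 15.5 hr compound exposure.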

[4] = qHTS assay for small molecule disruptors of the mitochondrial membrane potential - cell viability (AID 720634; calls by dose curve;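 further: human HepG2 liver cancer cells; nearly all actives have a fitted effect of over 20% in size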)
Outline: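 After overnight attachment at 37 C, HepG2 cells received compound or DMSO vehicle for 1 hr. Viability is then taken from ATP-driven luminescence following a 30 min room-temperature CellTiter-Glo step.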

[5] = qHTS assay for small molecule disruptors of the mitochondrial membrane potential (AID 720635); further: potency means the concentration at half of the fitted maximal effect
Outline: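 HepG2 cells (2,000/well) attached overnight at 37C, then took compound for 1 hr at 37C, 5% CO2. Mito-MPS dye was added for 30 min; fluorescence was read at 490/535 nm (monomers) and 540/590 nm (aggregates).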

[6] = qHTS assay to test for compound auto fluorescence at 590 nm (red) in HepG2 cells (AID 720674)
Outline: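 Rose Bengal sodium served as the red fluorophore standard. HepG2 monolayers (overnight attachment, MEM with 10% FBS) were exposed to test compounds for 1 hr at 37 C and read at Ex 540/Em 590 nm.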

[7] = qHTS assay to test for compound auto fluorescence at 535 nm (green) in HepG2 cells (AID 720675)
[8] = qHTS assay to test for compound auto fluorescence at 460 nm (blue) in HEK293 cells (AID 720678); further: potency means the concentration at half of the fitted maximal effect
Outline: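 HEK293, 2,000 cells/well, 10% dialyzed FBS; attach 4-5 hr 37C; pin compound or DMSO; o/n 37C/5% CO2; fluorescence 405/460 nm; triamterene-equivalent units.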

[9] = qHTS assay to test for compound auto fluorescence at 590 nm (red) in HEK293 cells (AID 720679)
Outline: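 Intensity at 540nm excitation and 590nm emission is reported as Rose Bengal sodium-equivalent autofluorescence. Measurements followed overnight exposure (37C, 5% CO2) of HEK293 cells, 2,000 per well, to 23 nL compound.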

[10] = qHTS assay to test for compound auto fluorescence at 535 nm (green) in HEK293 cells (AID 720680)
[11] = qHTS assay to test for compound auto fluorescence at 460 nm (blue) in HEK293 cell free culture (AID 720681); further: potency means the concentration at half of the fitted maximal effect
Outline: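 Test compounds were pinned into cell-free culture medium (DMEM with 10% FBS) and fluorescence was read directly at Ex/Em 405/460 nm. Signals were expressed as fluorescence equivalents of triamterene, with DMSO vehicle as control.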

[12] = qHTS assay to test for compound auto fluorescence at 535 nm (green) in HEK293 cell free culture (AID 720682)
Outline: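 DMEM + 10% FBS, cell-free; cpd or DMSO pinned in; Ex485/Em535 read; output as fluorescein-equivalent signal.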

[13] = qHTS assay to test for compound auto fluorescence at 590 nm (red) in HEK293 cell free culture (AID 720683)
Outline: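 Tox21 10K library compounds were pinned into cell-free DMEM with 10% FBS and fluorescence was read at excitation 540 nm. Activity is expressed as Rose Bengal sodium equivalency.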

[14] = qHTS assay to test for compound auto fluorescence at 590 nm (red) in HepG2 cell free culture (AID 720684)
Outline: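 Red fluorescence (540 nm excitation, 590 nm emission) was measured after compound transfer into cell-free MEM supplemented with 10% FBS. Values are equivalencies against Rose Bengal sodium.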

[15] = qHTS assay to test for compound auto fluorescence at 460 nm (blue) in HepG2 cell free culture (AID 720685); further: potency means the concentration at half of the fitted maximal effect
Outline: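 Compound (23 nL) or DMSO pinned into cell-free MEM with 10% FBS; blue fluorescence read at 405/460 nm excitation/emission, expressed as auto-fluorescence equivalency to triamterene.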

[16] = qHTS assay to test for compound auto fluorescence at 535 nm (green) in HepG2 cell free culture (AID 720686)
[17] = qHTS assay to test for compound auto fluorescence at 460 nm (blue) in HepG2 cells (AID 720687); further: potency means the concentration at half of the fitted maximal effect
Outline: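 Cells (2,000/well in MEM with 10% FBS) attached overnight at 37 C, then were exposed to compound or DMSO for 1 hr at 37 C, 5% CO2. Fluorescence read at Ex/Em 405/460 nm, expressed as triamterene-equivalent signal.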

[18] = target: Glucocorticoid receptor (Homo sapiens) (UniProt P04150); assay: qHTS assay to identify small molecule agonists of the glucocorticoid receptor (GR) signaling pathway (AID 720691; active means well fitted activation curve with a large enough effect in the signal ratio in the repeat runs, not every such curve was filed as active; inconclusive means weak or mixed curves, or effect the other way; inactive means no such curve, though single readings can be large or run the other way; the % refers to the signal ratio); conditions: GR-bla HeLa, beta-lactamase reporter ratio, 18 h
Chain of Glucocorticoid receptor (Homo sapiens) (P04150 whole entry, looked up): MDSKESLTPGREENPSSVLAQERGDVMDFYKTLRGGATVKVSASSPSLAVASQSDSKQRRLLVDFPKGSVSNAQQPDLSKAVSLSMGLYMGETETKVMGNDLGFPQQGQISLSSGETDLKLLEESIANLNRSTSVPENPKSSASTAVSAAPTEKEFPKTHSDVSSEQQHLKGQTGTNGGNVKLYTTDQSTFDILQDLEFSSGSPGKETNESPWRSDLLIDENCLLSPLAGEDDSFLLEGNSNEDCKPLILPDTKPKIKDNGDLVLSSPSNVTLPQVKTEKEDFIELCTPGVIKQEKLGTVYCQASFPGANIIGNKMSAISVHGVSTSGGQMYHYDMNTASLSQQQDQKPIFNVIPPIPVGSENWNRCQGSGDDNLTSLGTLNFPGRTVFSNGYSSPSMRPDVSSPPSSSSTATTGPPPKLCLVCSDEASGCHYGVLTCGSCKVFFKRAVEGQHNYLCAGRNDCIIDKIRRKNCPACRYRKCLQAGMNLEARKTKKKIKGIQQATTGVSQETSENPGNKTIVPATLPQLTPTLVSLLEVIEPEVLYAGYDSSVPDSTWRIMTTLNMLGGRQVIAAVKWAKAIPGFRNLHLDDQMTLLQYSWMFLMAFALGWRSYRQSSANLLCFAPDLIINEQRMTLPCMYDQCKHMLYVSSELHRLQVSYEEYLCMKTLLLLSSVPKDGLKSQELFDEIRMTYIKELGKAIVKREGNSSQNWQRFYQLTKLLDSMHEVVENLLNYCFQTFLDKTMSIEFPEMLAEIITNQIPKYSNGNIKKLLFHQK
Outline: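 Agonist mode in a HeLa line carrying a GRE-controlled beta-lactamase reporter. Compounds act for 18 h at 37 C before a 2 h room-temperature FRET substrate step and fluorescence reading.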

[19] = target: Glucocorticoid receptor (Homo sapiens) (UniProt P04150); assay: qHTS assay to identify small molecule antagonists of the glucocorticoid receptor (GR) signaling pathway (AID 720692; active means well fitted inhibition curve with a large enough effect in the signal ratio in the repeat runs, not every such curve was filed as active; inconclusive means weak or mixed curves, or effect the other way; inactive means no such curve, though single readings can be large or run the other way; the % refers to the signal ratio; further: potency means the concentration at half of the fitted maximal effect)
Outline: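 Cells plated, rested 4 h at 37 C/5% CO2; compounds in DMSO pin-transferred; dexamethasone added to 5 nM final; 18 h at 37 C; B/G FRET substrate added, 2 h room temperature; fluorescence measured.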

[20] = qHTS assay for small molecules that induce genotoxicity in human embryonic kidney cells expressing luciferase-tagged ATAD5 (AID 651632); further: nearly all actives have a fitted effect of over 15% in size
Outline: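 Increased luciferase signal from ATAD5-tagged reporter cells indicates DNA-damage-driven ATAD5 induction. HEK293T cells are treated for 16 hr at 37C before detection with Amplite.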

[21] = activation: at 62.4 µM (top of the series)
On the % scale 0 is the no-effect control and ±100 the full control effect; tags describe the fitted curve by direction and shape or compound fluorescence and quenching.

N=C(N)n1cccn1
inactive: Potency [1] | Potency [2] | Potency [3] | Potency [4] | Potency [5] | outcome [6] | Potency [7] | Potency [8] | outcome [9] | outcome [10] | Potency [11] | outcome [12] | outcome [13] | outcome [14] | Potency [15] | Potency [16] | Potency [17] | Potency [18, 21] | Potency [19]

O=C1c2c(O)cccc2[C@H]([C@@H]2O[C@H](CO)[C@@H](O)[C@H](O)[C@H]2O)c2cc(CO)cc(O)c21
active: activation [18, 21] 14.2% [inconclusive]
inactive: Potency [1] | Potency [2] | Potency [3] | Potency [4] | Potency [5] | outcome [6] | Potency [7] | Potency [8] | outcome [9] | outcome [10] | Potency [11] | outcome [12] | outcome [13] | outcome [14] | Potency [16] | Potency [17] | activation ([18]; at 62.4 µM (top of the series)) -0.87% | Potency [19]

CC1(C)CCC(NC(=O)[C@@H](N)CCC(=O)O)CC1
inactive: Potency [1] | Potency [2] | Potency [3] | Potency [4] | Potency [5] | outcome [6] | Potency [7] | Potency [8] | outcome [9] | outcome [10] | Potency [11] | outcome [12] | outcome [13] | outcome [14] | Potency [15] | Potency [16] | Potency [18, 21] | Potency [19]

O=C(O)C[C@H](O)C[C@H](O)/C=C/c1c(C2CC2)nc2ccccc2c1-c1ccc(F)cc1
inactive: Potency [1] | Potency [20] | Potency [3] | Potency [4] | outcome [6] | Potency [7] | Potency [8] | outcome [9] | outcome [10] | Potency [11] | outcome [12] | outcome [13] | outcome [14] | Potency [15] | Potency [16] | Potency [17]

COc1cc(NS(C)(=O)=O)ccc1Nc1c2ccccc2nc2ccccc12
active: Potency [1] 1.68 µM | Potency [2] 18.8 µM | Potency [5] 8.8 µM | Potency [8] 11.2 µM [fluorescent] | Potency [11] 12.6 µM | Potency [15] 12.6 µM [fluorescent] | Potency [17] 12.6 µM [fluorescent]
inactive: Potency [4] | outcome [6] | Potency [7] | outcome [9] | outcome [10] | outcome [12] | outcome [13] | outcome [14] | Potency [16]

CC1(C)C[C@@H]1C(=O)N/C(=C\CCCCSC[C@H](N)C(=O)O)C(=O)O
inactive: Potency [1] | Potency [2] | Potency [3] | Potency [4] | Potency [5] | outcome [6] | Potency [8] | outcome [9] | outcome [10] | Potency [11] | outcome [12] | outcome [13] | outcome [14] | Potency [15] | Potency [16] | Potency [17]

CC(C)OC(=O)Nc1ccc2nc(-c3cscn3)[nH]c2c1
inactive: Potency [2] | Potency [3] | Potency [4] | outcome [6] | Potency [7] | Potency [8] | outcome [9] | outcome [10] | Potency [11] | outcome [12] | outcome [13] | outcome [14] | Potency [15] | Potency [16] | Potency [17]
active: Potency [1] 2.37 µM | Potency [5] 9.87 µM

CCN(CC)C(=O)[C@]1(c2ccccc2)C[C@@H]1CN
inactive: Potency [1] | Potency [2] | Potency [3] | Potency [4] | Potency [5] | outcome [6] | Potency [7] | outcome [9] | outcome [10] | Potency [11] | outcome [12] | outcome [13] | outcome [14] | Potency [15] | Potency [16] | Potency [17] | Potency [18, 21] | Potency [19]

c1ccc(-c2ccc(C(c3ccccc3)n3ccnc3)cc2)cc1 (configuration not stated)
inactive: Potency [20] | Potency [3] | Potency [4] | outcome [6] | Potency [7] | Potency [8] | outcome [9] | outcome [10] | Potency [11] | outcome [12] | outcome [14] | Potency [15] | Potency [16] | Potency [17]
active: Potency [1] 29.8 µM | Potency [19] 23.9 µM

CCCCCCOC(=O)c1cccnc1
inactive: Potency [1] | Potency [2] | Potency [3] | Potency [4] | Potency [5] | outcome [6] | Potency [7] | Potency [8] | outcome [9] | outcome [10] | Potency [11] | outcome [12] | outcome [13] | outcome [14] | Potency [15] | Potency [16] | Potency [17] | Potency [18, 21] | Potency [19]

CC[C@H]1OC(=O)[C@H](C)C(=O)[C@H](C)[C@@H](O[C@@H]2O[C@H](C)C[C@H](N(C)C)[C@H]2O)[C@](C)(OC)C[C@@H](C)C(=O)[C@H](C)[C@H]2N(CCCCn3cnc(-c4cccnc4)c3)C(=O)O[C@]12C
inactive: Potency [1] | Potency [2] | Potency [3] | Potency [4] | Potency [5] | outcome [6] | Potency [7] | Potency [8] | outcome [9] | outcome [10] | Potency [11] | outcome [12] | outcome [13] | outcome [14] | Potency [15] | Potency [16] | Potency [18, 21] | Potency [19]

CC(C)=CCC/C(C)=C/CC/C(C)=C/CC/C(C)=C/CC1=C(C)C(=O)c2ccccc2C1=O
inactive: Potency [1] | Potency [2] | Potency [3] | Potency [4] | outcome [6] | Potency [7] | Potency [8] | outcome [9] | outcome [10] | Potency [11] | outcome [12] | outcome [13] | outcome [14] | Potency [16] | Potency [17]

C/C(=C\C(=O)OCCCCCCCCC(=O)O)C[C@@H]1OC[C@H](C[C@@H]2O[C@H]2[C@@H](C)[C@H](C)O)[C@@H](O)[C@H]1O
inactive: Potency [1] | Potency [2] | Potency [3] | Potency [4] | Potency [5] | outcome [6] | Potency [7] | Potency [8] | outcome [9] | Potency [11] | outcome [12] | outcome [13] | outcome [14] | Potency [15] | Potency [16] | Potency [17] | Potency [18, 21] | Potency [19]

CC(C)(O/N=C(\C(=O)N[C@@H]1C(=O)N2C(C(=O)[O-])=C(C[n+]3ccccc3)CS[C@H]12)c1csc(N)n1)C(=O)O
inactive: Potency [1] | Potency [2] | Potency [3] | Potency [4] | Potency [5] | outcome [6] | Potency [8] | outcome [9] | outcome [10] | Potency [11] | outcome [12] | outcome [13] | outcome [14] | Potency [15] | Potency [16] | Potency [17] | Potency [18, 21]
